Test results: PubChem BioAssay (NCI)
About 83,000 compounds went through this panel and 20% of them were active in at least one assay; those are over-represented in the sample as a whole.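 Interpretation: 100, growth as untreated; towards 0, rising growth inhibition; 0, no net growth; 0 to -100, cell death. Compounds scoring below 10 were considered active.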 Active and inactive are the calls of the source.

system: COLO 205 colon; assay: NCI-60 one-dose screen, 48 h (100 = growth as untreated, 0 = no growth, -100 = all killed); details: 10 µM

SMILES | growth
COc1cc(C2CC(=O)Nc3c2c(C)nn3-c2nc3ccccc3[nH]2)cc(OC)c1O (configuration not stated) | 106% (inactive)
CCCCC(CC#N)(CCC)CCC | 106% (inactive)
COc1cc(C)c2sc3ccccc3c(=O)c2c1NCCN(C)C | 16.1% (inactive)
O=C(CCl)N1c2ccccc2Sc2ccc3ccccc3c21 | -76.3% (active)
CCOC(=O)Nc1ccc2c(c1)C(=O)N(CC)c1ccccc1O2 | -29.8% (active)
COc1ccc(/C=C(\c2cc(OC)c(OC)c(OC)c2)c2nnc(-c3cccs3)o2)cc1 | 112% (inactive)
COc1ccc(-c2cc(/C=C/C(=O)c3ccc(N)cc3)[nH]n2)cc1OC | 27.1% (inactive)
CCCCCCCCCCSC(=N)N (tested in a mixture with another compound) | -59.2% (active)
CC(=O)CS(C)(=O)=O | 106% (inactive)
Nc1ccc2c(c1)Cc1cc(N)c(Cl)cc1-2 | 105% (inactive)
CCOC(=O)c1cc(-c2ccccc2)nc(N)n1 | 114% (inactive)
O=C(Nc1ccc(OCc2nnc(-c3ccccc3)o2)c(F)c1)Nc1ccc(Cl)c(Cl)c1 | 58.9% (inactive)
Cc1[nH]nc2c(=S)[nH]c(=O)[nH]c12 | 109% (inactive)
CCC(OC(=O)CC(C)C)c1ccccc1 (configuration not stated) | 107% (inactive)
C/C=C\COc1cc(C)c(Cl)cc1Cl | 107% (inactive)
CC(=O)N(O)c1ccc(/C=C/c2ccccc2)cc1 | 46.5% (inactive)
CCOC(=O)c1c(C(F)(F)F)n([O-])c2ccc(OC)cc2[n+]1=O | 31.1% (inactive)

SMILES | growth
NCCNc1ccc2cc(-c3nc4ccccc4[nH]3)c(=O)oc2c1 | 104% (inactive)
Nc1ccc(Sc2ccc3c4c2cccc4c(=O)n2c4ccccc4nc32)cc1 | 50.8% (inactive)
COc1cccc(C(=O)NNc2nc(N3CCOCC3)nc(N3CCN(C(c4ccccc4)c4ccccc4)CC3)n2)c1 | 75.4% (inactive)
C=CCN1C(=O)/C(=C\c2ccc3c(c2)CCC3)SC1=S | 109% (inactive)
COc1cccc(-c2nnc(COc3ccc(-c4nc5ccc(C)cc5[nH]4)cc3OC)o2)c1 | 72.6% (inactive)
CNC(=O)c1cc(Oc2ccc(NC(=O)Nc3ccc(Cl)c(C(C)(C)C)c3)c(F)c2)ccn1 | 19.6% (inactive)
Cc1cc(C)c(C(=O)OC(C)CNC2CCCCC2)c(C)c1 (configuration not stated) | 96.8% (inactive)
CC(=O)Oc1ccc(C2=Cc3ccc(OC(C)=O)cc3OC2C)cc1 (configuration not stated) | 102% (inactive)
CC(=O)Nc1nc(C)c(C(=O)NNC=O)s1 | 128% (inactive)
O=C1/C(=C/c2ccc(O)cc2O)N=C2SCCCN12 | 106% (inactive)
Cc1ccc2c(c1)-c1cc(C)nn1-c1ccc(C#N)cc1O2 | 66.3% (inactive)
O=C(c1ccc(Cl)cc1)c1no[n+]([O-])c1C(=O)c1ccc(Cl)cc1 | 107% (inactive)
Nc1nsc(C(=O)c2ccc(O)cc2)n1 | 106% (inactive)
COc1ccc(C2=Cc3ccc(OC(C)=O)cc3OC2)cc1 | 110% (inactive)
Cc1nc2cc(-n3c(-c4ccc(F)cc4)nc4ccccc4c3=O)ccc2n1Cc1ccccc1 | 4.23% (active)
Cc1nnc2c3nnc(-c4ccc(Cl)cc4)n3c3ccccc3n12 | 111% (inactive)
CCCCNC(=O)Oc1ccc(/C(=C(\C)c2ccc(OC)cc2)c2ccc(OCCN3CCCCC3)cc2)cc1 | -7.56% (active)

system: DU-145 prostate; assay: as above; details: 10 µM

SMILES | growth
COc1cc(C2CC(=O)Nc3c2c(C)nn3-c2nc3ccccc3[nH]2)cc(OC)c1O (configuration not stated) | 96.4% (inactive)
CCCCC(CC#N)(CCC)CCC | 108% (inactive)
COc1cc(C)c2sc3ccccc3c(=O)c2c1NCCN(C)C | 77.1% (inactive)
O=C(CCl)N1c2ccccc2Sc2ccc3ccccc3c21 | -90.8% (active)
CCOC(=O)Nc1ccc2c(c1)C(=O)N(CC)c1ccccc1O2 | 7.48% (active)
COc1ccc(/C=C(\c2cc(OC)c(OC)c(OC)c2)c2nnc(-c3cccs3)o2)cc1 | 77% (inactive)
COc1ccc(-c2cc(/C=C/C(=O)c3ccc(N)cc3)[nH]n2)cc1OC | 22.8% (inactive)
CCCCCCCCCCSC(=N)N (tested in a mixture with another compound) | 79.6% (inactive)
CC(=O)CS(C)(=O)=O | 106% (inactive)
Nc1ccc2c(c1)Cc1cc(N)c(Cl)cc1-2 | 119% (inactive)
CCOC(=O)c1cc(-c2ccccc2)nc(N)n1 | 107% (inactive)
CCCOCC(O)CNCCN (configuration not stated) | 127% (inactive)
O=C(Nc1ccc(OCc2nnc(-c3ccccc3)o2)c(F)c1)Nc1ccc(Cl)c(Cl)c1 | 64.1% (inactive)
Cc1[nH]nc2c(=S)[nH]c(=O)[nH]c12 | 106% (inactive)
CCC(OC(=O)CC(C)C)c1ccccc1 (configuration not stated) | 103% (inactive)
C/C=C\COc1cc(C)c(Cl)cc1Cl | 111% (inactive)
CC(=O)N(O)c1ccc(/C=C/c2ccccc2)cc1 | 3.54% (active)
CCOC(=O)c1c(C(F)(F)F)n([O-])c2ccc(OC)cc2[n+]1=O | 26.2% (inactive)
NCCNc1ccc2cc(-c3nc4ccccc4[nH]3)c(=O)oc2c1 | 103% (inactive)

SMILES | growth
Nc1ccc(Sc2ccc3c4c2cccc4c(=O)n2c4ccccc4nc32)cc1 | 39.3% (inactive)
COc1cccc(C(=O)NNc2nc(N3CCOCC3)nc(N3CCN(C(c4ccccc4)c4ccccc4)CC3)n2)c1 | 87.2% (inactive)
C=CCN1C(=O)/C(=C\c2ccc3c(c2)CCC3)SC1=S | 106% (inactive)
COc1cccc(-c2nnc(COc3ccc(-c4nc5ccc(C)cc5[nH]4)cc3OC)o2)c1 | 65.2% (inactive)
CNC(=O)c1cc(Oc2ccc(NC(=O)Nc3ccc(Cl)c(C(C)(C)C)c3)c(F)c2)ccn1 | 60.8% (inactive)
CC(=O)/C(=C\c1ccc(Cl)cc1)c1ccccc1 | 0.722% (active)
Cc1cc(C)c(C(=O)OC(C)CNC2CCCCC2)c(C)c1 (configuration not stated) | 106% (inactive)
CC(=O)Oc1ccc(C2=Cc3ccc(OC(C)=O)cc3OC2C)cc1 (configuration not stated) | 62.8% (inactive)
CC(=O)Nc1nc(C)c(C(=O)NNC=O)s1 | 108% (inactive)
CCCCC(=O)N(c1ccc(Nc2c3ccccc3nc3cc([N+](=O)[O-])ccc23)cc1)S(C)(=O)=O | 26.3% (inactive)
O=C1/C(=C/c2ccc(O)cc2O)N=C2SCCCN12 | 104% (inactive)
Cc1ccc2c(c1)-c1cc(C)nn1-c1ccc(C#N)cc1O2 | 98.7% (inactive)
O=C(c1ccc(Cl)cc1)c1no[n+]([O-])c1C(=O)c1ccc(Cl)cc1 | 94.1% (inactive)
Nc1nsc(C(=O)c2ccc(O)cc2)n1 | 105% (inactive)
COc1ccc(C2=Cc3ccc(OC(C)=O)cc3OC2)cc1 | 90.2% (inactive)
Cc1nc2cc(-n3c(-c4ccc(F)cc4)nc4ccccc4c3=O)ccc2n1Cc1ccccc1 | 20.8% (inactive)
Cc1nnc2c3nnc(-c4ccc(Cl)cc4)n3c3ccccc3n12 | 103% (inactive)
Cc1cc(C)c2c(Nc3ncnc4c3sc3nc(C)cc(C)c34)n[nH]c2n1 | 113% (inactive)
CCCCNC(=O)Oc1ccc(/C(=C(\C)c2ccc(OC)cc2)c2ccc(OCCN3CCCCC3)cc2)cc1 | 72.9% (inactive)
